# The source made the active and inactive calls.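 The calls were made as follows: active = compounds that cut cell ATP glow, with a fitted half-effect dose at or under their top tested dose; inconclusive = flat partial loss of 30 to 70 percent, or poor fit; inactive = the rest.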
# Assay: viability loss in A549 lung cancer cells – cell-based, CellTiter-Glo luminescence, dry powder, set 2, cytotoxicity control, dose response (AID 743152)
row,SMILES,outcome
1,O=C1CN2Cc3c(ccc(Cl)c3Cl)N=C2N1,inactive
2,C[C@@H]1CC(=O)NN=C1c1ccc(Cl)cc1,inactive
3,Cn1c(NC(=O)c2ccccc2)nc2ccccc21,inactive
4,C[C@@H]1CC(=O)NN=C1c1ccc(C2CCCCC2)cc1,inactive
5,C[C@@H]1CC(=O)NN=C1c1ccc(-c2cncnc2)cc1,inactive
6,CCN(CC)c1ccc(C2=NNC(=O)CC2C)cc1[N+](=O)[O-] (stereo not drawn),inactive
7,C[C@H]1CC(=O)NN=C1c1ccc(N2CCOCC2)c(F)c1,inactive
8,CC(=O)Nc1ccc(C2=NNC(=O)C[C@H]2C)cc1[N+](=O)[O-],inactive
9,COc1cc2c(cc1OC)-c1cc(=Nc3c(C)cc(C)cc3C)n(C)c(=O)n1CC2,inactive
10,C[C@@H]1CC(=O)NN=C1c1ccc(N2CCOCC2)cc1,inactive
11,C[C@@H]1CC(=O)NN=C1c1ccc(F)c(F)c1,inactive
12,C[C@@H]1CC(=O)NN=C1c1ccc(N2CCOCC2)c(F)c1,inactive
13,CCN1N=C(c2ccc(N(CC)CC)cc2)[C@H](C)CC1=O,inactive

# — PubChem BioAssay AID743152 (Broad Institute, 2013)
